14 molecules from PubChem BioAssay (EPA / NIEHS) can be followed below.

A short description of test [1]: CCTE_Shafer_MEA_dev_per_burst_interspike_interval: CCTE's Neural Network Formation Assay for Burst Interspike Interval, Shafer Lab (AID 2284044).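 Also: mean spike spacing inside bursts as AUC over recordings on days 5 7 9 12.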 The essentials:
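Primary rat cortical neurons on 48-well MEA plates, exposed from day 0 through day 12, treatment renewed at DIV 5 and 9. Within-burst interspike interval recorded days 5, 7, 9, 12, well-averaged, summarised as AUC; negative fit versus DMSO.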

A short description of test [2]: CCTE_Shafer_MEA_dev_burst_duration_mean: CCTE's Neural Network Formation Assay for Mean Burst Duration, Shafer Lab (AID 2284045). The essentials: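 Rat cortical cultures, 1.5 x 10^5 cells/well with laminin drop; continuous dosing days 0–12, media plus treatment refreshed DIV 5, 9. AxIS adaptive spike detection; mean single-electrode burst duration, AUC over four recordings, negative direction vs DMSO.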

A short description of test [3]: CCTE_Shafer_MEA_dev_interburst_interval_mean: CCTE's Neural Network Formation Assay for Mean Interburst Interval, Shafer Lab (AID 2284046).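 Also: well-mean interburst interval of bursting electrodes as AUC over four recording days; curve fitted for decrease in interburst interval relative to DMSO.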 The essentials: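 Recordings on days 5, 7, 9 and 12 give well-mean interburst interval across actively bursting electrodes, summarized as area under the curve. Cultures: rat cortical neurons, continuous exposure from day 0, compound renewed at feeds; decrease analyzed versus DMSO.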

Test [4] is described as follows: CCTE_Shafer_MEA_dev_inter_network_spike_interval_mean: CCTE's Neural Network Formation Assay for Mean Inter-network Spike Interval, Shafer Lab (AID 2284047).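 As to AC50: potency for a decrease in mean inter-network spike interval below DMSO.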 The gist of the method:
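Primary rat cortical neurons on 16-electrode MEA wells, exposed from plating day 0 through DIV 12, compound renewed at DIV 5 and 9 media changes. Mean interval between network-spike peaks recorded DIV 5, 7, 9, 12; collapsed as trapezoidal AUC, fitted downward versus DMSO.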

Test [5] is described as follows: CCTE_Shafer_MEA_dev_network_spike_number: CCTE's Neural Network Formation Assay for Number of Network Spikes, Shafer Lab (AID 2284048).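 Also: synchronized bursts across electrodes counted on days 5 7 9 12 and integrated as AUC.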 The gist of the method: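 Rat cortical primary cultures on 48-well MEA (16 electrodes/well); continuous exposure DIV 0–12, full medium and treatment exchange DIV 5, 9. Readout: network spike count, AxIS adaptive detection, recordings DIV 5/7/9/12 collapsed to AUC; loss-of-signal fit, DMSO baseline.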

A short description of test [6]: CCTE_Shafer_MEA_dev_network_spike_peak: CCTE's Neural Network Formation Assay for Mean Number of Electrodes in Network Spike, Shafer Lab (AID 2284049).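 As to AC50: fitted for loss of signal meaning fewer electrodes in network spikes than DMSO.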 The essentials: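 Network-spike peak electrode count from recordings on days 5, 7, 9 and 12 was combined as trapezoidal area under the curve. Rat cortical cultures were treated continuously from plating, with compound renewed at each feed (DIV 5, 9); fits versus DMSO.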

Test [7] can be described thus: CCTE_Shafer_MEA_dev_spike_duration_mean: CCTE's Neural Network Formation Assay for Mean Spike Duration, Shafer Lab (AID 2284051).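 Also: mean network spike duration pooled as area under curve over DIV 5 to 12 recordings.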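 As to AC50: potency for a decrease in mean network spike duration versus DMSO.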 The essentials: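 Primary rat cortical neurons on 16-electrode MEA wells (PEI-coated, laminin in plating drop), exposed from plating through DIV 12 with compound renewed at DIV 5 and 9. Mean network-spike duration recorded DIV 5, 7, 9, 12; trapezoidal AUC across days, DMSO baseline.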

Test [8] in a line: CCTE_Shafer_MEA_dev_per_network_spike_spike_number_mean: CCTE's Neural Network Formation Assay for Mean Number of Spikes in a Network Spike, Shafer Lab (AID 2284053). The gist of the method: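 Primary rat cortical neurons on 48-well, 16-electrode MEA plates were exposed from plating to DIV 12, with dosing renewed on DIV 5 and 9. Spikes per network spike (0.05 s peak window) were recorded on DIV 5, 7, 9 and 12 and collapsed as trapezoidal AUC versus DMSO.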

Test [9] is described as follows: CCTE_Shafer_MEA_dev_per_network_spike_spike_percent: CCTE's Neural Network Formation Assay for Percent of Spikes in a Network Spike, Shafer Lab (AID 2284054). The essentials: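 Read-out: percent of spikes falling in a 0.05 s window at network-spike peak, from spontaneous MEA recordings on days 5, 7, 9 and 12; trapezoidal AUC; loss of signal versus DMSO. Rat cortical cultures, compound present throughout.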

Test [10] can be described thus: CCTE_Shafer_MEA_dev_LDH: CCTE's Lactate Dehydrogenase Assay for Cytotoxicity in the Neural Network Formation Assay, Shafer Lab (AID 2284068; active = hit-call score of the fitted dose curve at least 0.9, where 1 is the maximum;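 also: exposure for twelve days from plating with re-dosing on DIV 5 and 9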). The gist of the method:
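Primary rat cortical neurons were plated on PEI/laminin MEA plates and exposed from day 0 for twelve days, with compound renewed at DIV 5 and 9. Cytotoxicity was determined by spectrophotometric LDH assay relative to DMSO.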

Test [11] is described as follows: CCTE_Shafer_MEA_acute_AB: CCTE's Alamar Blue Assay for Cytotoxicity in the Neural Acute Assay, Shafer Lab (AID 2284069; active = hit-call score of the fitted dose curve at least 0.9, where 1 is the maximum;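 also: active compounds lower the viability signal compared with DMSO wells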). The gist of the method: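 Primary rat cortical neurons on MEA plates, exposed acutely after baseline recording on day 13 or 15 post-plating. Viability by CellTiter Blue resazurin reduction (1:6 reagent dilution), fluorescence 544/590 nm; loss of signal versus DMSO.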
For orientation: The colour change of resazurin is a common sign of viable cells or microbes.

A short description of test [12]: CCTE_Shafer_MEA_dev_mutual_information_norm: CCTE's Neural Network Formation Assay for Mutual Information Normalization, Shafer Lab (AID 2284091). The gist of the method:
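Neurons from rat cortex were seeded at 1.5 x 10^5 cells/well onto PEI-coated MEAs in a laminin drop, then exposed to compound from day 0 for twelve days. Network recordings on four days gave mutual information, summarised by AUC relative to DMSO.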

Test [13] in a line: CCTE_Shafer_MEA_dev_correlation_coefficient_mean: CCTE's Neural Network Formation Assay for Mean Correlation Coefficient, Shafer Lab (AID 2284093). The essentials: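 Spontaneous activity recorded on days 5, 7, 9 and 12 post-plating; pairwise spike correlations are averaged across active electrodes and collapsed to an area-under-curve. Rat cortical cultures are dosed from plating through 12 days, with compound renewed at media changes.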

Test [14] in a line: CCTE_Shafer_MEA_dev_AB: CCTE's Alamar Blue Assay for Cytotoxicity in the Neural Network Formation Assay, Shafer Lab (AID 2284083; active = hit-call score of the fitted dose curve at least 0.9, where 1 is the maximum;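 also: twelve days of exposure from plating with re-dosing on DIV 5 and 9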). The essentials:
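Primary rat cortical neurons on PEI-coated 48-well MEA plates, 1.5 x 10^5 cells/well in laminin drop; compound exposure from day 0 of plating for twelve days, renewed at medium changes on DIV 5 and 9. Viability read as resazurin reduction by fluorescence, relative to DMSO.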

The next test deals with DIO2 (gene 1734). Description: CCTE_GLTED_hDIO2: CCTE's human Deiodinase 2 (DIO2) Inhibition Assay, Great Lakes Toxicology and Ecology Division (GLTED) Lab (AID 2284050; active = hit-call score of the fitted dose curve at least 0.9, where 1 is the maximum). The essentials: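 Inhibition is judged by reduced iodide release: uninhibited human DIO2 frees iodide from substrate over 3 h, measured afterward by Sandell-Kolthoff colorimetry. Iodinated chemicals or nitrite, iron and thiocyanate may interfere.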

A further test deals with DIO3 (gene 1735). Description: CCTE_GLTED_hDIO3: CCTE's human Deiodinase 3 (DIO3) Inhibition Assay, Great Lakes Toxicology and Ecology Division (GLTED) Lab (AID 2284055; active = hit-call score of the fitted dose curve at least 0.9, where 1 is the maximum;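 also: potency is for inhibition seen as loss of released iodide signal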). The gist of the method:
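Human type 3 deiodinase, expressed via adenovirus system, was exposed to test chemicals for 3 hours in a cell-free format. Released iodide was then determined spectrophotometrically by Sandell-Kolthoff; plates ran in triplicate.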

The nature of test [15]: UKN5_HCS_SBAD2_cell_viability: Viability Assessment in the University of Konstanz (UKN) Leist Lab Neurite Outgrowth Assay in human iPSC-derived immature Dorsal Root Ganglia Neurons (UKN5) (AID 2284056). The gist of the method: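 iPSC-derived immature peripheral neurons (SBAD2) seeded on Matrigel with CHIR99021, SU5402 and DAPT, dosed 1 h later for 24 h. Viability from Hoechst H-33342 and calcein-AM live staining, high-content imaging; bidirectional fit versus DMSO.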

Test [16] is described as follows: UKN5_HCS_SBAD2_neurite_outgrowth: University of Konstanz (UKN) Leist Lab Neurite Outgrowth Assay in human iPSC-derived immature Dorsal Root Ganglia Neurons (UKN5) (AID 2284070). The following applies: actives raise or lower the signal. The gist of the method: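 Thaw, seed on Matrigel (100.000 cells/cm2), dose 1 h later; at 23 h live-stain with H-33342 and calcein-AM for 60 min; image at 24 h. Neurite area fitted bidirectionally vs DMSO.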

Test [17] can be described thus: UKN2_HCS_IMR90_neural_migration: University of Konstanz (UKN) Leist Lab Neural Crest Cell Migration Assay in human induced IMR90 Pluripotent Stem Cells (UKN2) (AID 2284204). The following applies: actives raise or lower the signal. The essentials:
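Stopper-exclusion migration (cMINC), human iPSC-derived neural crest cells; N2-S + EGF/FGF; compound added 24 h post-stopper removal, 24 h exposure. Readout: calcein-AM/Hoechst 30 min, HCS fluorescence imaging; bidirectional fitting, DMSO baseline.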

Test [18] in a line: UKN4_HCS_LUHMES_neurite_outgrowth: University of Konstanz (UKN) Leist Lab Neurite Outgrowth Assay in human LUHMES cells (UKN4) (AID 2284206). The following applies: actives raise or lower the signal. The essentials: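 Human LUHMES cells were differentiated for two days, replated and treated with chemicals for 24 h. Neurite outgrowth was quantified as calcein-stained neurite area by HCS imaging, fitted bidirectionally relative to DMSO.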

Molecules are shown by their SMILES. Inconclusive results are not listed. Some compounds were tested as several samples or in several runs, with calls that do not always agree. Active and inactive are the calls of the source. The calls were made as follows, unless noted: active = hit-call score of the fitted dose curve at least 0.9, where 1 is the maximum; inactive = score below 0.9.

In the case of `O=C(O)c1ccccc1`, the outcome in test [1], in [2], in test [3], in test [4], in test [5] and in test [6] was inactive. In addition, the molecule was classed as inactive in [7], in [8], in test [9], in test [10], in [11] and in test [12]. For the same molecule, in [13], the molecule was classed as inactive.

By AC50 is commonly meant the concentration at which the activity in the assay is half-maximal. `CCCCOCCOCCOCc1cc2c(cc1CCC)OCO2`: the call in [1], in test [2], in test [3], in test [4], in [5] and in test [7] was inactive. Also, the call in test [8], in test [9], in test [14], in test [12] and in test [13] was inactive. For the same molecule, the AC50 in test [6] was 16.9 µM (active); in test [10] it was 15.3 µM (active).

`CCCN(CCC)c1c([N+](=O)[O-])cc(C(F)(F)F)c(N)c1[N+](=O)[O-]`: the figures for the AC50 in the test on DIO2 (gene 1734) and in the test with DIO3 (gene 1735) were 20 µM (active) and 21.4 µM (active), respectively.

As for `CCOC(=O)C(C)Oc1ccc(Oc2nc3ccc(Cl)cc3o2)cc1` (stereo not drawn), the AC50 in the test on DIO2 (gene 1734) is 44.6 µM (active); with DIO3 (gene 1735) it was 15.3 µM (active).

Take `S=C([S-])NCCNC(=S)[S-].[Mn+2]`: the call in [1], in test [2], in [3], in test [5], in test [6] and in [7] was inactive. For the same molecule, the molecule was called inactive in test [9], in [10], in [14], in [12] and in [13]. Further, the AC50 in test [4] is 1.19 µM (active); in [15] it was 7.5 µM (active); in test [16], 4.28 µM (active); in test [17], 14.2 µM (active); in test [18] it was 2.16 µM (active).

Consider `S=C(S)NCCNC(=S)S.[Mn+2].[S-]C([S-])=NCCN=C([S-])[S-].[Zn+2]`, for which the outcome in [1], in test [2], in test [3], in [4], in test [5] and in test [6] was inactive. Further, the call in test [7], in test [8], in [9], in test [15], in [10] and in test [14] was inactive. Also, the outcome in [12] and in test [13] was inactive. Moreover, the AC50 in test [6] was 7.52 µM (active); in the test on DIO2 (gene 1734), 50 µM (active); in [7] it was 2.42 µM (active); in the test on DIO3 (gene 1735) it was 43.6 µM (active); in test [16], 15 µM (active).

For `N#CSCSc1nc2ccccc2s1`, the molecule was called inactive in test [11].

With `CCCCC(CC)CN1C(=O)C2C3C=CC(C3)C2C1=O` (stereo not drawn), the molecule was called inactive in test [1], in test [2], in [3], in test [4], in test [5] and in test [6]. Besides, the molecule was classed as inactive in [7], in test [8], in test [9], in [10], in test [11] and in test [14]. Also, the result in test [12] and in test [13] was inactive.

With `O=C(c1ccc(O)cc1O)c1ccc(O)cc1O`, the call in [11] was inactive.

`COCCO`: the outcome in test [1], in test [2], in test [3], in [4], in [5] and in test [6] was inactive. For the same molecule, the molecule was called inactive in [7], in test [8], in test [9], in test [10], in test [12] and in test [13].

As to `CSC(=O)c1cccc2nnsc12`, the result in test [1], in [2], in test [3], in test [4], in test [5] and in test [6] was inactive. Also, the result in test [7], in [8], in [9], in [14], in [12] and in test [13] was inactive.

`CCCN(CCC)C(=O)SCC`: the call in [1], in [2], in [3], in [4], in test [5] and in test [6] was inactive. For the same molecule, the molecule was called inactive in test [7], in test [8], in test [9], in test [10], in test [14] and in test [12]. For the same molecule, the call in test [13] and in test [17] was inactive.

Regarding `CC(C)CCCCCCc1ccc(O)cc1`, the AC50 was 93.1 µM (active) in the test with DIO2 (gene 1734) and 18.8 µM (active) with DIO3 (gene 1735). Moreover, the molecule was called inactive in [11].

With `COC(=O)c1ccccc1C(=O)O`, the result in test [11] was inactive.
